A selection: hits, their analogues and other compounds. The true share with any hit is near 4.6%.
D1 antagonist = human D1 dopamine receptor antagonism | 3.2% of 360,000 active | HEK293 TREx D1 cells, calcium flux, dopamine EC80; hits give low values | activity change, negative = inhibition, % at 10 µM | P21728; in the data active means activity change below about -30%
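Calcium flux readout: force-coupled, inducible Hek293 Trex D1 line, cells induced overnight at 30 C with tetracycline, dye-loaded 30–90 min at RT. Antagonism scored against EC80 dopamine challenge given 180 s after compound.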
D1 ag = agonists of human D1 dopamine receptor. P21728. HEK293 T-REx D1 cells, calcium flux, agonist mode. activation, % at 2 µM. 1% of 360,000 active; in the data active means activation above about 30%
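Tetracycline-induced HEK293 TREx D1 cells, force-coupled to calcium signalling, were dye-loaded with a no-wash calcium kit. Compound was pin-added after a 10 s baseline. Fluorescence was read kinetically at 1 cycle/s for 180 s, with calcium rises flagged as agonism.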
TRHR agonist-1 = agonists of human TRH receptor | P34981 | TRHR cells, calcium flux fluo-8, FDSS agonist mode | activation, % at 2 µM | 0.18% of 360,000 active; in the data active means activation above about 30%
Target sequence (P34981 whole entry, looked up): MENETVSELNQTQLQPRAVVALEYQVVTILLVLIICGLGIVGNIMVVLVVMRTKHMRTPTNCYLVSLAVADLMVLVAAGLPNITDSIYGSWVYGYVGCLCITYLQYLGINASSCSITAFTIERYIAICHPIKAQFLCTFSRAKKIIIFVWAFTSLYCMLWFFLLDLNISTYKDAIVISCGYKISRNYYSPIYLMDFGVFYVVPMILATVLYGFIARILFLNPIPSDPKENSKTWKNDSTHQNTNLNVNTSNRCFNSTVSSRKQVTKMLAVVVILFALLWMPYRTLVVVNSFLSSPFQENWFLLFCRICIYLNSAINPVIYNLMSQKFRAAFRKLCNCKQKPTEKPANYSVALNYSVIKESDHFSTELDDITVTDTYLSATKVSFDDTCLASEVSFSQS
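TRHR-expressing cells loaded with fluo-8 calcium dye; 23 nL library compound pin-transferred, kinetic FDSS fluorescence (Ex 480/Em 530) recorded about 180 s for agonist-induced calcium release, before a 10 nM TRH EC20 addition for potentiator mode.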
TRHR enhancer-1 = allosterically enhances the human TRH receptor; P34981; TRHR cells, fluo-8 calcium fluorescence, EC20 TRH enhancement; enhancement, % at 2 µM; 0.66% of 360,000 active; in the data active means enhancement above about 30%
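TRHR-expressing cells loaded with fluo-8 calcium dye were read kinetically (ex 480/em 530) during compound addition, then stimulated with an EC20 of TRH (10 nM final). Enhancement of the Gq-mediated intracellular calcium response was scored.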
D1 PAM = enhances dopamine response at the human D1 receptor | 0.036% of 360,000 active | HEK293 TREx D1 cells, calcium flux, dopamine EC20 potentiation | potentiation, % at 10 µM | AID 504651; in the data active means potentiation above about 30%
TRHR enhancer-2 = human TRH receptor allosteric enhancement confirmation; shares compounds with TRHR enhancer-1; TRH receptor cell assay, enhancer confirmation qHTS; activity change, negative = inhibition, % at 46.1 µM; 970 tested, under 10 active; AID 493076;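 further: compound effect scored on response to added TRH at EC20 of 10 nM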
TRHR agonist-2 = human TRH receptor agonism confirmation; 8% of 970 active; AID 493078; shares compounds with TRHR enhancer-1; Potency, µM (titrated, usually from 46.1 µM), most hits filed as activators; TRHR-expressing cells, agonist activation read-out; further: nearly all actives have a fitted effect of over 75% in size
Numbers stand for hits; n = inactive; u = inconclusive; x = not tested or not shown. Unless noted, the call rests on the fitted dose curve; in most records, active means well fitted curve in the direction sought with a large enough effect; inconclusive means small, poorly fitted or top-dose-only effect, or another doubt; inactive means no such curve, though single readings can be large; an effect the other way counts as inactive or inconclusive.

SMILES	D1 antagonist	D1 ag	TRHR agonist-1	TRHR enhancer-1	D1 PAM	TRHR enhancer-2	TRHR agonist-2
CC(C)CCn1c(=O)c2sccc2n2c(CCCC(=O)NC3CCC(C)CC3)nnc12 (stereo unspecified)	n	n	n	n	n	x	x
O=C(C1CCN(S(=O)(=O)c2cccc3nonc23)CC1)N1CCN(c2ccc(F)cc2)CC1	n	n	n	n	n	x	x
Cc1ccc(NC(=O)c2ccc(Cl)cc2Cl)c(C(=O)c2ccccc2)c1	n	n	n	n	n	x	x
CCOc1cccc(NC(=O)C2CC(=O)NC(=Nc3ccccc3)S2)c1 (stereo unspecified)	n	n	n	84	n	n	n
CCN(CC)c1nn2c(=O)c(C(=O)NCCc3ccccc3C)cnc2s1	n	n	n	n	n	x	x
Cc1cc(C(=O)NCc2ccccc2)c2c(C)nn(-c3cccc(Cl)c3C)c2n1	n	n	n	n	n	x	x
Cn1cc(S(=O)(=O)c2cccc(Cl)c2)c(=O)c2cc(F)c(N3CCN(c4ccccc4)CC3)cc21	n	n	n	59.3	n	n	n
Cc1cc(C)cc(NC(=O)CCC(=O)Nc2cc(C)on2)c1	n	n	n	n	n	x	x
COc1ccccc1CNC(=O)C/C(C)=N/NC(=O)Cc1ccccc1	n	n	n	41.0	n	n	n
COc1cc(CNc2ccc(O)cc2)cc(Br)c1OCc1ccccc1F	n	n	n	n	n	x	x
Cc1ccccc1NC(=O)c1ccc(S(=O)(=O)N(C)C)cc1	n	n	n	45	n	n	n
O=C(CCc1nc2ccccc2c(=O)[nH]1)Nc1cc(Cl)ccc1N1CCCC1	n	n	n	47	n	n	n
Cc1cccc(NC(=O)CSc2cccc3cccnc23)c1	n	n	n	n	n	n	n
COC(=O)c1[nH]c2ccccc2c1NS(=O)(=O)c1ccc(F)c(C)c1	-47.9	n	n	44.5	n	n	n
CCC(=O)Nc1ccc(S(=O)(=O)N2CCCCC2)cc1OC	n	n	n	44	n	n	n
CSc1ccccc1C(=O)Nc1ccc(S(=O)(=O)NC2=NCCCCC2)cc1	n	n	n	n	n	x	x
CCCCCn1c(CN2CC(C)OC(C)C2)nc2c1c(=O)n(C)c(=O)n2C (stereo unspecified)	n	n	n	42.2	n	n	n
O=C(Nc1cccc(Cl)c1)C1CCN(c2nc3ccccc3nc2C(F)(F)F)CC1	n	n	n	n	n	x	x
COc1ccc(N2C(=O)C(CN3CCN(C)CC3)C2c2ccccc2)cc1 (stereo unspecified)	n	n	n	67	n	n	n
N#Cc1c(-c2ccc3c(c2)OCO3)csc1N	n	n	n	n	n	x	x
Cc1ccc(S(=O)(=O)N2CCN(CC(=O)Nc3ccc4c(c3)CCC4)CC2)cc1C	n	n	n	44.0	n	n	n
CCOC(=O)c1cc(CC)sc1NC(=O)COC(=O)c1ccccn1	n	n	36	n	n	n	n
Cc1ccc2[nH]c(CCN(C)C)c(CC#N)c2c1	n	n	n	66	n	n	u
Cc1ccc2nc(-c3ccc(Cl)cc3)cc(C(=O)OCC(=O)c3ccccc3)c2c1	n	n	n	n	n	x	x
Cn1cccc1/C=C1\CCC/C(=C\c2cccn2C)C1=O	-32.0	138.6	53.1	n	n	n	18.4µM
SMILES	D1 antagonist	D1 ag	TRHR agonist-1	TRHR enhancer-1	D1 PAM	TRHR enhancer-2	TRHR agonist-2
CC(=O)c1ccc(N2CCN(C(=O)c3cccs3)CC2)c(F)c1	n	n	n	n	n	n	n
C=CCc1ccccc1OCC(O)CN1CCN(C(=O)OCC)CC1 (stereo unspecified)	n	n	n	n	n	x	x
C[C@@H]1C(=O)O[C@H]2CC34[C@H]5C[C@@H](C(C)(C)C)[C@]36[C@@H](OC(=O)[C@@H]6O)O[C@@]4(C(=O)O5)[C@]21O (stereo partly specified)	n	n	n	n	n	x	x
N#C/C(=C\c1ccc(N2CCOCC2)o1)C(=O)NCCc1ccccc1	n	124.5	58.3	n	n	n	18.4µM
CC(=O)Nc1ccc2c(c1)nc(CCNC(=O)c1ccccc1)n2C	n	n	n	42	n	n	n
COc1ccc(COC(=O)C2=C(C)NC(=O)NC2c2ccccc2)cc1 (stereo unspecified)	n	n	n	44	n	n	n
Cc1cc(C)n(-c2nc3nonc3nc2-n2nc(C)cc2C)n1	n	n	n	54	n	n	n
CCOc1ccc(NC(=O)Cn2c3ncccc3c(=O)n2-c2ccc(CC)cc2)cc1	n	n	n	n	n	x	x
COc1ccc(/C=C2\CC/C(=C\c3ccc(OC)cc3OC)C2=O)c(OC)c1	n	54.4	34.1	n	n	n	23.1µM
CCSc1ccccc1C(=O)N1CCN(c2ccccc2F)CC1	n	n	n	41.6	n	n	n
Cc1ccc(S(=O)(=O)NCc2ccc(C(=O)NC3CCCCC3)cc2)cc1	n	n	n	77	n	n	n
CCN(CC)c1nc2c(s1)C(=O)NCCC2	n	n	n	50.7	n	n	n
Cc1cc2ccccc2c(=O)n1CC(=O)NCC(=O)N1CCN(c2cccc(Cl)c2)CC1	n	n	n	n	n	x	x
COc1ccc(C(=O)COC(=O)CN2C(=O)c3ccccc3C2=O)c(OC)c1	n	n	n	n	n	x	x
O=c1[nH]c(N2CCN(Cc3ccccc3)CC2)nc2c1CCC2	n	n	n	41.0	n	n	n
O=S(=O)(NCC1(N2CCOCC2)CCCCC1)c1ccc(Cl)cc1C(F)(F)F	n	n	46	n	n	n	u
Cc1ccc(C(c2sc3nc(-c4ccco4)nn3c2O)N2CCN(c3ccc(F)cc3)CC2)cc1 (stereo unspecified)	x	n	n	n	n	x	x
Cc1cccc(NC(=O)COc2cccc3c(=O)n(C)ccc23)c1C	x	n	n	n	n	x	x
N#Cc1ccc(-c2cccnc2)nc1SCC(=O)c1ccccc1	n	108	38	n	n	n	n
COc1ccc(C)cc1NC(=O)C(Sc1nnnn1C)c1ccccc1 (stereo unspecified)	n	n	n	n	n	x	x
CN(CCC#N)c1ccc(/C=C(\C#N)c2ccccn2)cc1	n	n	n	n	n	x	x
Cc1cc(C(=O)NCCN2CCOCC2)ccc1[N+](=O)[O-]	n	n	n	45	n	n	n
CN1C(=O)C(C)(C)c2cc(S(=O)(=O)N3CCCCCC3)ccc21	n	n	n	n	n	x	x
O=c1c(S(=O)(=O)c2ccccc2)cn(Cc2ccc(F)cc2)c2cc(N3CCCC3)c(F)cc12	n	n	n	77.0	n	n	n

Source: PubChem
